# Source: PubChem BioAssay (NCI)
# The panel holds about 79,000 compounds, 15% with a hit somewhere; the sample as a whole holds those more often. Values without a mark were called inactive. Activity calls are given as the source filed them. Cut-off read from the data, not from the text of the source: active = growth inhibition above about 70%; inactive = the rest.
# Tests used:
# [1] = NCI Yeast Anticancer Drug Screen. Data for the rad52 strain (AID 147);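 note: 0% = growth of vehicle-treated control cultures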; settings: S. cerevisiae rad52 mutant growth inhibition, active compounds read high
# Method in brief: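 Genetically altered yeast (DNA damage repair defect) treated with compound; inhibition calculated relative to vehicle.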
# [2] = NCI Yeast Anticancer Drug Screen. Data for the wt1 strain (AID 149);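 note: 0% = growth of vehicle-treated wt1 cultures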; settings: S. cerevisiae wt1 strain (SPY 50644) growth inhibition, active compounds read high
# Method in brief: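 The wt1 strain was treated with compounds, and growth was compared with vehicle-treated cultures to give inhibition.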
# [3] = NCI Yeast Anticancer Drug Screen. Data for the rad50EPP+ strain (AID 151);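 note: 0% = growth of vehicle-treated control cultures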; settings: S. cerevisiae rad50 mutant strain, active compounds read high
# Method in brief: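 Strain rad50EPP+; compound exposure; % growth inhibition vs vehicle.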
# [4] = NCI Yeast Anticancer Drug Screen. Data for the mgt1 strain (AID 153); settings: S. cerevisiae mgt1 mutant growth inhibition, active compounds read high
# Method in brief: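 Read-out: yeast growth inhibition vs vehicle control. Strain mgt1, drawn from a panel altered in DNA damage repair or cell cycle control.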
# [5] = NCI Yeast Anticancer Drug Screen. Data for the rad50 strain (AID 155);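 note: 0% = growth of vehicle-only cultures of the same strain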; settings: S. cerevisiae rad50 strain growth inhibition, active compounds read high
# Method in brief: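 Cells are treated with compound, grown, and their growth is then scored against vehicle-only cultures of the same repair-deficient yeast strain.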
# [6] = NCI Yeast Anticancer Drug Screen. Data for the mec2-1 strain (AID 157); settings: S. cerevisiae mec2-1 strain, active compounds read high
# Method in brief: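 Cells of the genetically defined mec2-1 yeast strain are incubated with test compound. Inhibition of growth is calculated against vehicle-treated controls.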
# [7] = NCI Yeast Anticancer Drug Screen. Data for the rad14 strain (AID 159);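 note: 0% = growth of vehicle-treated control cultures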; settings: S. cerevisiae rad14 strain growth inhibition, active compounds read high
# Method in brief: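 Readout: yeast growth inhibition, referenced to vehicle-only cultures. Strain bears a defined alteration in DNA damage repair.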
# [8] = NCI Yeast Anticancer Drug Screen. Data for the sgs1 mgt1 strain (AID 161);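 note: 0% = growth of cultures given vehicle only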; settings: S. cerevisiae sgs1 mgt1 strain, active compounds read high
# Method in brief: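 Inhibition of yeast growth, normalised to vehicle-treated controls, is reported for a strain bearing genetic alterations in DNA damage repair.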
# [9] = NCI Yeast Anticancer Drug Screen. Data for the CLN2oe strain (AID 163);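 note: 0% = growth of vehicle-only control cultures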; settings: S. cerevisiae CLN2oe strain, active compounds read high
# Method in brief: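 Strain altered in cell-cycle control, incubated with compound; growth compared to solvent-treated controls.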
# [10] = NCI Yeast Anticancer Drug Screen. Data for the cln2 rad14 strain (AID 165);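 note: 0% = growth equal to vehicle treated cultures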; settings: S. cerevisiae cln2 rad14 strain, active compounds read high
# Method in brief: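 The screen exposed genetically defined yeast (cln2 rad14) to test compounds and scored growth inhibition relative to vehicle-treated controls.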
# [11] = NCI Yeast Anticancer Drug Screen. Data for the bub3 strain (AID 167); settings: S. cerevisiae bub3 mutant strain, active compounds read high
# Method in brief: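 Part of a panel of yeast mutants defective in DNA damage repair or cell cycle regulation. Each strain is grown with compound, and inhibition is calculated relative to solvent-treated cultures.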
# [12] = NCI Yeast Anticancer Drug Screen. Data for the wt2 strain (AID 169);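 note: 0% = growth of vehicle-treated yeast cultures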; settings: S. cerevisiae wt2 strain growth inhibition, active compounds read high
# Method in brief: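 Steps: yeast strain treated with compound; growth recorded; inhibition calculated relative to cultures given vehicle alone.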
# [13] = NCI Yeast Anticancer Drug Screen. Data for the sgs1 strain (AID 173);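 note: 0% = growth of vehicle-only control cultures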; settings: S. cerevisiae sgs1 mutant, active compounds read high
# Method in brief: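 Inhibition of yeast growth served as the measure. The mutant strain was treated with each compound, and growth was normalised to cultures receiving vehicle alone.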
# [14] = NCI Yeast Anticancer Drug Screen. Data for the mlh1 rad18 strain (AID 175); settings: S. cerevisiae mlh1 rad18 strain growth inhibition, active compounds read high
# Method in brief: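 Compound-treated yeast growth, normalised to vehicle controls. Strain bears defined DNA repair mutations.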
# [15] = NCI Yeast Anticancer Drug Screen. Data for the rad18 strain (AID 177); settings: S. cerevisiae rad18 mutant growth inhibition, active compounds read high
# Method in brief: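 Inhibition values reflect reduced yeast growth compared with vehicle-treated controls, using a strain engineered with a DNA damage repair defect.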
# [16] = NCI Yeast Anticancer Drug Screen. Data for the mlh1 strain (AID 171);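 note: 0% = growth of vehicle-treated control cultures of the same strain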; settings: S. cerevisiae mlh1 strain growth inhibition, active compounds read high
# Method in brief: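 Yeast screen: mutant strain plus compound, growth scored against vehicle control wells.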
# [17] = at 5.0 µM (retest, dose inferred, filed as 0.5)
# [18] = at 50.0 µM (retest, dose inferred, filed as 5.0)
structure (smiles),measurement,setting,value
O=S(=O)(O)c1ccc(Cl)cc1.[Cd],growth inhibition,[1]; at 1.2 µM,3%
same,growth inhibition,[1]; at 3.7 µM,9%
same,growth inhibition,[1]; at 11.0 µM,35%
same,growth inhibition,[1]; at 33.0 µM,50%
same,growth inhibition,[1]; at 100.0 µM,66%
same,growth inhibition,[2]; at 1.2 µM,2%
same,growth inhibition,[2]; at 3.7 µM,11%
same,growth inhibition,[2]; at 11.0 µM,25%
same,growth inhibition,[2]; at 33.0 µM,55%
same,growth inhibition,[2]; at 100.0 µM,73% (active)
same,growth inhibition,[3]; at 1.2 µM,9%
same,growth inhibition,[3]; at 3.7 µM,14%
same,growth inhibition,[3]; at 11.0 µM,23%
same,growth inhibition,[3]; at 33.0 µM,56%
same,growth inhibition,[3]; at 100.0 µM,75% (active)
same,growth inhibition,[4]; at 1.2 µM,0%
same,growth inhibition,[4]; at 3.7 µM,15%
same,growth inhibition,[4]; at 11.0 µM,27%
same,growth inhibition,[4]; at 33.0 µM,55%
same,growth inhibition,[4]; at 100.0 µM,77% (active)
same,growth inhibition,[5]; at 1.2 µM,-2%
same,growth inhibition,[5]; at 3.7 µM,15%
same,growth inhibition,[5]; [17],25%
same,growth inhibition,[5]; at 11.0 µM,47%
same,growth inhibition,[5]; at 33.0 µM,73% (active)
same,growth inhibition,[5]; [18],46%
same,growth inhibition,[5]; at 50.0 µM,57.1%
same,growth inhibition,[5]; at 100.0 µM,84% (active)
same,growth inhibition,[6]; at 1.2 µM,-2%
same,growth inhibition,[6]; at 3.7 µM,5%
same,growth inhibition,[6]; [17],6%
same,growth inhibition,[6]; at 11.0 µM,14%
same,growth inhibition,[6]; at 33.0 µM,25%
same,growth inhibition,[6]; [18],46%
same,growth inhibition,[6]; at 50.0 µM,39.4%
same,growth inhibition,[6]; at 100.0 µM,37%
same,growth inhibition,[7]; at 1.2 µM,-2%
same,growth inhibition,[7]; at 3.7 µM,18%
same,growth inhibition,[7]; at 11.0 µM,48%
same,growth inhibition,[7]; at 33.0 µM,71% (active)
same,growth inhibition,[7]; at 100.0 µM,86% (active)
same,growth inhibition,[8]; [17],23%
same,growth inhibition,[8]; [18],53%
same,growth inhibition,[8]; at 50.0 µM,50.5%
same,growth inhibition,[9]; at 1.2 µM,-18%
same,growth inhibition,[9]; at 3.7 µM,-17%
same,growth inhibition,[9]; at 11.0 µM,-6%
same,growth inhibition,[9]; at 33.0 µM,8%
same,growth inhibition,[9]; at 100.0 µM,20%
same,growth inhibition,[10]; [17],8%
same,growth inhibition,[10]; [18],11%
same,growth inhibition,[10]; at 50.0 µM,21.4%
same,growth inhibition,[11]; at 1.2 µM,-8%
same,growth inhibition,[11]; at 3.7 µM,8%
same,growth inhibition,[11]; [17],-6%
same,growth inhibition,[11]; at 11.0 µM,6%
same,growth inhibition,[11]; at 33.0 µM,19%
same,growth inhibition,[11]; [18],27%
same,growth inhibition,[11]; at 50.0 µM,2.7%
same,growth inhibition,[11]; at 100.0 µM,30%
same,growth inhibition,[12]; at 1.2 µM,2%
same,growth inhibition,[12]; at 3.7 µM,11%
same,growth inhibition,[12]; at 11.0 µM,20%
same,growth inhibition,[12]; at 33.0 µM,32%
same,growth inhibition,[12]; at 100.0 µM,44%
same,growth inhibition,[13]; at 1.2 µM,2%
same,growth inhibition,[13]; at 3.7 µM,10%
same,growth inhibition,[13]; at 11.0 µM,17%
same,growth inhibition,[13]; at 33.0 µM,29%
same,growth inhibition,[13]; at 100.0 µM,44%
same,growth inhibition,[14]; [17],24%
same,growth inhibition,[14]; [18],47%
same,growth inhibition,[14]; at 50.0 µM,59%
same,growth inhibition,[15]; at 1.2 µM,0%
same,growth inhibition,[15]; at 3.7 µM,8%
same,growth inhibition,[15]; at 11.0 µM,23%
same,growth inhibition,[15]; at 33.0 µM,44%
same,growth inhibition,[15]; at 100.0 µM,51%
CCC1(OC(=O)CN)C(=O)OCc2c1cc1n(c2=O)Cc2cc3ccccc3nc2-1 (stereo unspecified),growth inhibition,[1]; at 1.2 µM,93% (active)
same,growth inhibition,[1]; at 3.7 µM,95% (active)
same,growth inhibition,[1]; at 11.0 µM,96% (active)
same,growth inhibition,[1]; at 33.0 µM,97% (active)
same,growth inhibition,[1]; at 100.0 µM,97% (active)
same,growth inhibition,[2]; at 1.2 µM,-1%
same,growth inhibition,[2]; at 3.7 µM,4%
same,growth inhibition,[2]; at 11.0 µM,51%
same,growth inhibition,[2]; at 33.0 µM,88% (active)
same,growth inhibition,[2]; at 100.0 µM,94% (active)
same,growth inhibition,[3]; at 1.2 µM,45%
same,growth inhibition,[3]; at 3.7 µM,67%
same,growth inhibition,[3]; at 11.0 µM,85% (active)
same,growth inhibition,[3]; at 33.0 µM,92% (active)
same,growth inhibition,[3]; at 100.0 µM,93% (active)
same,growth inhibition,[4]; at 1.2 µM,20%
same,growth inhibition,[4]; at 3.7 µM,25%
same,growth inhibition,[4]; at 11.0 µM,50%
same,growth inhibition,[4]; at 33.0 µM,80% (active)
same,growth inhibition,[4]; at 100.0 µM,91% (active)
same,growth inhibition,[5]; at 1.2 µM,94% (active)
same,growth inhibition,[5]; at 3.7 µM,96% (active)
same,growth inhibition,[5]; [17],97% (active)
same,growth inhibition,[5]; at 11.0 µM,97% (active)
same,growth inhibition,[5]; at 33.0 µM,97% (active)
same,growth inhibition,[5]; [18],97% (active)
same,growth inhibition,[5]; at 50.0 µM,98% (active)
same,growth inhibition,[5]; at 100.0 µM,97% (active)
same,growth inhibition,[6]; at 1.2 µM,19%
same,growth inhibition,[6]; at 3.7 µM,82% (active)
same,growth inhibition,[6]; [17],84% (active)
same,growth inhibition,[6]; at 11.0 µM,96% (active)
same,growth inhibition,[6]; at 33.0 µM,97% (active)
same,growth inhibition,[6]; [18],95% (active)
same,growth inhibition,[6]; at 50.0 µM,99% (active)
same,growth inhibition,[6]; at 100.0 µM,98% (active)
same,growth inhibition,[7]; at 1.2 µM,4%
same,growth inhibition,[7]; at 3.7 µM,23%
same,growth inhibition,[7]; at 11.0 µM,76% (active)
same,growth inhibition,[7]; at 33.0 µM,93% (active)
same,growth inhibition,[7]; at 100.0 µM,96% (active)
same,growth inhibition,[8]; [17],62%
same,growth inhibition,[8]; [18],96% (active)
same,growth inhibition,[8]; at 50.0 µM,94% (active)
same,growth inhibition,[10]; [17],49%
same,growth inhibition,[10]; [18],92% (active)
same,growth inhibition,[10]; at 50.0 µM,89.2% (active)
same,growth inhibition,[11]; at 1.2 µM,9%
same,growth inhibition,[11]; at 3.7 µM,13%
same,growth inhibition,[11]; [17],8%
same,growth inhibition,[11]; at 11.0 µM,44%
same,growth inhibition,[11]; at 33.0 µM,79% (active)
same,growth inhibition,[11]; [18],94% (active)
same,growth inhibition,[11]; at 50.0 µM,96.9% (active)
same,growth inhibition,[11]; at 100.0 µM,92% (active)
same,growth inhibition,[12]; at 1.2 µM,0%
same,growth inhibition,[12]; at 3.7 µM,4%
same,growth inhibition,[12]; at 11.0 µM,67%
same,growth inhibition,[12]; at 33.0 µM,90% (active)
same,growth inhibition,[12]; at 100.0 µM,95% (active)
same,growth inhibition,[16]; at 1.2 µM,3%
same,growth inhibition,[16]; at 3.7 µM,15%
same,growth inhibition,[16]; at 11.0 µM,70% (active)
same,growth inhibition,[16]; at 33.0 µM,93% (active)
same,growth inhibition,[16]; at 100.0 µM,96% (active)
same,growth inhibition,[13]; at 1.2 µM,8%
same,growth inhibition,[13]; at 3.7 µM,38%
same,growth inhibition,[13]; at 11.0 µM,85% (active)
same,growth inhibition,[13]; at 33.0 µM,94% (active)
same,growth inhibition,[13]; at 100.0 µM,95% (active)
same,growth inhibition,[14]; [17],42%
same,growth inhibition,[14]; [18],-13%
same,growth inhibition,[14]; at 50.0 µM,97.3% (active)
same,growth inhibition,[15]; at 1.2 µM,31%
same,growth inhibition,[15]; at 3.7 µM,33%
same,growth inhibition,[15]; at 11.0 µM,58%
same,growth inhibition,[15]; at 33.0 µM,80% (active)
same,growth inhibition,[15]; at 100.0 µM,89% (active)
